Test results as given in PubChem BioAssay AID778 (Sanford-Burnham Center for Chemical Genomics, 2007).
The campaign covered roughly 96,000 compounds. About 20,000 (21%) were called active.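 Rule for the calls: active = CYP2C19 inhibition above a set limit at 5 µM in the primary screen (cut at about 50% in these data); inactive = the rest.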 These entries were drawn from the full list.

What follows are compounds tested against Cytochrome P450 2C19 (Homo sapiens) (UniProt P33261) (assay: blockers of cytochrome P450 2C19 activity – biochemical, luminescence, ADME assay, primary screen (AID 778;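 note: plate controls were negative control wells for no effect and 2.5 mM tranylcypromine positive control for full effect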)). Details: CYP2C19 Supersomes, luciferin-H EGE luminescence, 30 min; at 5 µM; stronger effect = higher value.
Chain of Cytochrome P450 2C19 (Homo sapiens) (P33261 whole entry, looked up): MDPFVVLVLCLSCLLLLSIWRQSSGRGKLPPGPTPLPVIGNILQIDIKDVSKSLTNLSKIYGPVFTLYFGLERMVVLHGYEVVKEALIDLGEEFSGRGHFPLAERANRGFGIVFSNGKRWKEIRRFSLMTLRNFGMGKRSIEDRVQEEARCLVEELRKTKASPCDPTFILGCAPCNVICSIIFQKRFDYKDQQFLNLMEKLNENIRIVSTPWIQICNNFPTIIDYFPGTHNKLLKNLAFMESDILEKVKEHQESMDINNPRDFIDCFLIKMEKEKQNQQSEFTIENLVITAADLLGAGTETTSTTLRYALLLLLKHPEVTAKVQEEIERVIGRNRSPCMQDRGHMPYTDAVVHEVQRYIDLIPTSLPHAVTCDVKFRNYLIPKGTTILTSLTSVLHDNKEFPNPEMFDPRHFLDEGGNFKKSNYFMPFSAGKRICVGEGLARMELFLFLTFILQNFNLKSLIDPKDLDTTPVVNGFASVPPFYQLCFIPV

inhibition, inactive:
Cc1ccc(S(=O)(=O)N(CC(=O)NCCSC2CCCCC2)c2ccccc2F)cc1 -4.4%, Cc1onc(-c2ccccc2)c1C(=O)N1CCOCC1 1.4%, CCc1nnc(NS(=O)(=O)c2ccc(N=Cc3c(C)[nH]n(-c4ccc(C)cc4)c3=O)cc2)s1 -2.3%, O=C(c1cccnc1NCc1ccccc1)N1CCOCC1 5.8%, COC(=O)c1nc(NC(=O)c2ccc(Cl)cc2)n[nH]1 -2.9%, COCCn1c(-c2ccc(OC)c(OC)c2)nc2ccccc21 0.9%, N#Cc1ccc(CSc2nnc(-c3ccccn3)n2-c2ccc(Cl)cc2)cc1 18.3%, O=[N+]([O-])c1c(NCCO)cc(Sc2nc3ccccc3s2)c2nonc12 28.1%, Cc1nn(-c2ncc(C(F)(F)F)cc2Cl)c(=O)n1-c1ccccc1 23.9%, CCOc1nc(OCC)nc(-n2cc(-c3ccccc3)nn2)n1 3.5%, CC12COC3(C(=O)Nc4ccc(Cl)cn4)CC1CCC32C (centres undefined) 16.5%, COCCNC(=O)C(c1ccc(C)o1)N(Cc1ccccc1)C(=O)Cn1nnc2ccccc21 (centres undefined) 29.3%, CC(C)CCSc1ncnc2c1oc1nc3c(cc12)COC(C)(C)C3 -1.7%, CC1=NCCN1S(=O)(=O)c1ccc(Br)c(C)c1 27.7%, CCCCNC(=O)C1CCCN(S(=O)(=O)c2ccc(S(=O)(=O)NCC(C)C)cc2)C1 (centres undefined) 6.5%, CNC(=O)c1c(NC(NC(=O)c2ccco2)C(=O)c2ccc(Cl)cc2)sc2c1CCCC2 (centres undefined) 21.4%, O=C(O)c1ccc(NS(=O)(=O)c2cccc3nsnc23)cc1 2%, O=C(Nc1ccc2sc3ccccc3c(=O)c2c1)c1ccccc1Cl 14.5%, Cc1ccc2nc3n(c(=O)c2c1)CCC3 -4.2%, Cc1ccccc1-c1ccc(Nc2ccc(C(=O)N3CCOCC3)cc2)nn1 34.2%, CSc1nc(C)cc(SC(C(C)=O)C(=O)Nc2ccccc2)n1 (centres undefined) 11.6%, COCCCNC(=O)c1ccc2c(c1)ncn2-c1ccccc1OC 1.5%, c1ccc(CCN2CN=C(Nc3nc4ccccc4o3)NC2)cc1 29.5%, COc1cc(OC)cc(C(=O)NCCSCc2ccco2)c1 35%, CC1CCN(CC(=O)c2c[nH]c3ccccc23)CC1 12.2%, O=C(CN1CCN(c2ccccn2)CC1)NC1CCCCC1 6.6%, O=C(Cn1c(-c2ccc(Cl)cc2)noc1=O)N1CCN(c2ccccc2F)CC1 12.6%, Nc1ccc(-c2nnc(-c3ccc(-c4ccccc4)cc3)o2)cc1 25.3%, Cc1cc(=O)n2nc(N3CCCC(C(=O)NCCC4=CCCCC4)C3)sc2n1 (centres undefined) 35.1%, CCCS(=O)(=O)N1CCCC(C(=O)NCCN2CCCCC2C)C1 (centres undefined) -13.4%, CCOC(=O)c1ccc(N2C(=O)CC(N3CC(C)OC(C)C3)C2=O)cc1 (centres undefined) 6.8%, COc1ccccc1CNC(=O)CCCNS(=O)(=O)c1cccc2nsnc12 7.7%, CCC(C)(C(=O)NC1CCCC1)N(C(=O)CNC(C)=O)c1ccc(C)cc1 (centres undefined) 21.1%, CCOC(=O)c1ccc(NC(=O)Cn2nnc(-c3ccc(C)cc3)n2)cc1 8.5%, CC(=O)c1ccc(OCCN2CCOCC2)cc1 2.4%, NC(=O)COc1ccc(/C=N/NC(=O)C2CCCN2S(=O)(=O)c2ccc(Cl)cc2)cc1 (centres undefined) 19.2%, O=C(CSc1nc2cc3c(cc2c(=O)n1CCC1=CCCCC1)OCO3)NCc1ccco1 7.2%, C=CCNC(=O)CCCOc1cccc(C)c1 17.5%, Cc1nn(C)cc1/C=C1\CCC/C(=C\c2cn(C)nc2C)C1=O 16.5%, O=C(O)CCN=C1CCc2ccccc2N1 0.2%, Cc1oc(-c2cccc(Cl)c2)[n+]([O-])c1C -4.8%, O=C(Nc1ccc(Cl)cn1)Nc1cccs1 31.4%, CCOC(=O)CSc1nnc(-c2ccco2)n1C -5.6%, COc1ccc(OCC(=O)OCC(=O)Nc2ccc(S(=O)(=O)N3CCCCC3)cc2)cc1 21.1%, CN(C)c1ccnc2sc3c(=O)n(Cc4ccccc4)cnc3c12 27.4%, CN(CC(=O)NC1CCCCC1)S(=O)(=O)c1ccc(Br)s1 11.4%, COc1ccc(CC(=O)Nc2nc3n(n2)C(c2ccccc2)CC(=O)N3)cc1OC (centres undefined) -4.1%, COc1cc(C(=S)N2CCOCC2)cc(OC)c1OC(=O)c1cc([N+](=O)[O-])c(C)c([N+](=O)[O-])c1 -0.1%, CCOC(=O)c1c(NC(=S)NC(=O)c2ccco2)sc2c1CCCC2 -3.4%, COc1ccc(NC(=O)Nc2ccc3nsnc3c2)cc1 20.3%, COc1ccc(C(=O)CSc2nccc(=O)[nH]2)cc1 -4%, COc1ccc(-c2c3c(=O)n(C)c(=O)n(C)c3cn2NC(C)=O)cc1 -2.1%, CC12CCC(C(=O)N(CCC#N)CCC#N)(CC1=O)C2(C)C (centres undefined) -14%, CC(=O)Nc1ccc(S(=O)(=O)N2CCC(N(C)CCC(C)C)CC2)cc1 2.5%, COc1ccc(N2CCN(Cc3cc(=O)oc4ccc5ccccc5c34)CC2)cc1 12.4%, O=C(CN1C(=O)COc2ccccc21)Nc1ccc(F)cc1 33.4%, Cc1nc2cc(NC(=O)CSc3nc4c(C)cccc4cc3C#N)ccc2s1 6.7%, CC1(C)CC(=O)c2sc(N)nc2C1 23.6%, CCOC(=O)c1cc2n(c1C)-c1ccccc1C2=O 17.8%, Cc1nn(C)c(C)c1S(=O)(=O)N1CCc2ccccc21 43.3%, CCCS(=O)(=O)N1CCCC(C(=O)N2CCN(c3ccccc3)CC2)C1 (centres undefined) -4.5%, COc1ccc(NC(=S)N2N=CCC2c2ccccc2)cc1 (centres undefined) 41.5%, CC(=O)c1sc(NC(=O)c2ccc(C)cc2)nc1C 4.1%, CN(C)c1cc[n+](Cc2ccccc2)cc1 -3.4%, CC(C)CC(=O)N/C(N)=N/c1nc2ccccc2s1 36.7%, Cc1cc(=O)oc2cc(OC(C)C(=O)Nc3ccc(N4CCOCC4)cc3)ccc12 (centres undefined) 27.5%, COc1ccccc1NC(=O)CN1CCN(S(=O)(=O)c2ccc(Br)cc2)CC1 34%, Cc1cc(C)cc(OCc2nnc(SCC(=O)OC3CCCCC3)o2)c1 4.2%, O=C(CCCN1C(=O)CCC1=O)Nc1ccc(Cl)c(C(F)(F)F)c1 11.2%, C=CCOc1ccc(Cl)cc1CNCCCN1CCOCC1 5.8%, CCCNC(=O)C1CC(=O)N(c2ccc(OCC(=O)Nc3cccc(C)c3C)cc2)C1 (centres undefined) -17.2%, CCC1(C)Cc2c(sc3[nH]c(=S)n(Cc4ccccc4)c(=O)c23)CO1 (centres undefined) 9.8%, COc1ccc(-c2cn3ccsc3n2)cc1 14.3%, Cn1c(=O)c2c(ncn2CC(=O)N2CCN(c3ccccc3)CC2)n(C)c1=O 4.9%, O=C(CSC1=Nc2ccccc2C2=NC(c3ccccc3)C(=O)N12)NCC1CCCO1 (centres undefined) 29.1%, O=C(COc1ccccc1Cl)Nn1cnnc1 41.3%

inhibition, active:
OC(COc1cccc2ccccc12)CN1CCN(c2ccccn2)CC1 (centres undefined) 88.8%, Cc1cc(C)n(C(=O)c2ccc(S(=O)(=O)N3CCCC3)cc2)n1 68.7%, COC(=O)c1ccc(NC(=O)c2ccco2)cc1 53.1%, Cc1ccc(N2CCN(S(=O)(=O)N(C)C)CC2)cc1Cl 59.1%, O=C(CN(c1ccccc1)S(=O)(=O)c1ccc(Cl)cc1)Nc1ccccc1C(=O)N1CCCC1 86.7%, Fc1ccc2[nH]c3c(N4CCN(Cc5ccc6c(c5)OCO6)CC4)ncnc3c2c1 61.2%, O=c1c2ccccc2nc2n1C1(CCCCC1)Cc1ccccc1-2 74.3%, O=S(=O)(Nc1ccccc1N1CCOCC1)c1ccc(Cl)s1 50.4%, CC1=CC(C)(C)N(C(=O)CSc2nccn2C)c2cc(C)ccc21 82.8%, Fc1ccc2[nH]c3c(N4CCSCC4)ncnc3c2c1 58.5%, NC(=S)c1ccc(C(N)=S)o1 60.2%, c1ccc(CCc2nc(-c3ccncc3)no2)cc1 97.5%, CCOC(=O)N1CCN(CC(=O)c2c(C)[nH]c3ccccc23)CC1 88%, Cc1ccc(NC(=S)NC2CCCC2)cc1 54.5%, C#CCN(N(C)c1ncc(C(F)(F)F)cc1Cl)S(=O)(=O)c1ccc2ccccc2c1 94.5%, CC(=O)c1cnc(SCCN2C(=O)c3ccccc3C2=O)nc1C 57.8%, Cc1cc(O)cc(O)c1C(=O)Cc1cnn(-c2ccccc2)c1 56.7%, CCC(c1nnnn1Cc1ccco1)N(CCc1ccccc1)Cc1cc2ccc(OC)cc2[nH]c1=O (centres undefined) 92.2%, CCOC(=O)C1=C(C)N=c2s/c(=C\C(=O)OC)c(=O)n2C1c1ccc(OC)cc1 (centres undefined) 67.5%, CC1CN(C(=O)c2ccc3c(c2)OCO3)OC(c2ccccc2)O1 (centres undefined) 74.6%, Cc1nc2c(-c3ccc(F)cc3)c(C)nn2c(C)c1CCC(=O)N1CCN(c2ccccn2)CC1 54.1%, CCOC(=O)N1CCN(C(=O)CSc2ccc(Cl)cc2)CC1 71.6%, CCOC(=O)C1CCN(C(=O)COc2cc(C)c(Br)c(C)c2)CC1 86.3%
